# In the supplement of paper PMC7156485:
# Test system: HCC1569
# Test: H1.0 immunofluorescence intensity relative to DMSO (% of DMSO); higher = stronger H1.0 induction, active = 140 or more
# Conditions: concentration: 10 µM; 24 h
# Method in brief: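 H1.0 nuclear intensity or cell number is expressed as percent of the plate control, with the median of replicates taken. HCC1569 and TDF cells were treated with compounds at 10 µM for 24 h at 37 °C, in triplicate, then fixed and immunostained for H1.0 with DAPI as a nuclear stain. HCC1569 values were smoothed to correct for positional effects.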
# 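Note: TDF is a line of transformed human dermal fibroblasts of mesenchymal origin.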
row,Compound,H1.0 immunofluorescence intensity
1,CCCCC1=NC2(CCCC2)C(=O)N1Cc1ccc(-c2ccccc2-c2nn[nH]n2)cc1,88.4 (inactive)
2,Nc1nc(=O)c2ncn(COCCO)c2[nH]1 [Acyclovir],85.5 (inactive)
3,O=C(O)c1cc([N+](=O)[O-])ccc1NCCCc1ccccc1 [5-Nitro-2-(3-phenylpropylamino)benzoic acid],88.1 (inactive)
4,"CN1C2CCC1CC(NC(=O)c1nn(C)c3ccccc13)C2.O=C(O)C=CC(=O)O (stereo not given) [LY-278,584 maleate]",93 (inactive)
5,COc1ccc(-c2coc3cc(O)cc(O)c3c2=O)cc1 [Biochanin A],90.6 (inactive)
6,CNC1(C)C2CCC(C2)C1(C)C (stereo not given) [Mecamylamine],107 (inactive)
7,C=C1C(=CC=C2CCCC3(C)C2CCC3C(C)CCCC(C)C)CC(O)CC1O (stereo not given) [Alfacalcidol],101 (inactive)
8,CN(C)CCCN1c2ccccc2CCc2ccccc21.Cl [Imipramine.HCl],100 (inactive)
9,Cc1cc(Nc2ncc3cc(-c4c(Cl)cccc4Cl)c(=O)n(C)c3n2)ccc1F,187 (active)
10,O=C1N(c2ccccc2)c2ccccc2C1(Cc1ccncc1)Cc1ccncc1 [Linopirdine],94.7 (inactive)
11,Cl.Cl.Cl.Cl.NCCCNCCCCNCCCN [Spermine tetrahydrochloride],86.7 (inactive)
12,CCCCCC=CC=C1C(=O)C=CC1CC=CCCCC(=O)O (stereo not given) [15d-Prostaglandin J2],104 (inactive)
13,S=C([S-])OC1CC2CC1C1CCCC21.[K+] (stereo not given),98.2 (inactive)
14,COc1cccc2c1C(=O)c1c(O)c3c(c(O)c1C2=O)CC(O)(C(=O)CO)CC3OC1CC(N)C(O)C(C)O1.Cl (stereo not given) [Doxorubicin.HCl],1430 (active)
15,CN(C(Cc1ccc(OS(=O)(=O)c2cccc3cnccc23)cc1)C(=O)N1CCN(c2ccccc2)CC1)S(=O)(=O)c1cccc2cnccc12 (stereo not given),127 (inactive)
16,CCc1cc(Cl)c(OC)c(C(=O)NCC2CCCN2CC)c1O.Cl (stereo not drawn) [S-(-)-Eticlopride hydrochloride],97.8 (inactive)
17,CCCCCC(O)C=CC1C2CC(CO2)C1CC=CCCCC(=O)O (stereo not given),99.9 (inactive)
18,CCCCCCCCCCCCCCCC(=O)OCC=C(C)C=CC=C(C)C=CC1=C(C)CCCC1(C)C [Retinyl palmitate],101 (inactive)
19,CC(CS)C(=O)N1CCCC1C(=O)O (stereo not given) [Captopril],96.7 (inactive)
20,"CC1CCC(C(C)(C)O)CC2=C1CCC2C (single isomer, unassigned; (-)) [(-)-Guaiol]",106 (inactive)

row,Compound,H1.0 immunofluorescence intensity
1,O=C1Nc2cc(Br)ccc2C1=C1N=c2ccccc2=C1NO [GSK-3 Inhibitor IX],222 (active)
2,CC(C)C(NC(=O)OCc1ccccc1)C(=O)NC(C=O)Cc1ccccc1 (stereo not given),102 (inactive)
3,O=C(O)CCCc1c[nH]c2ccccc12 [Indole-3-butyric acid],86.6 (inactive)
4,COC(=O)c1ccc(O)c2[nH]c3c(C=O)c(O)cc(=O)c-3nc12 [Lomofungin],101 (inactive)
5,CCS(=O)(=O)CCn1c([N+](=O)[O-])cnc1C [Tinidazole],105 (inactive)
6,NC(=O)c1cccc(N)c1 [3-aminobenzamide],87.7 (inactive)
7,CNC1C(O)C(NC)C2OC3(O)C(=O)CC(C)OC3OC2C1O.Cl.Cl (stereo not given) [Spectinomycin.2HCl],100 (inactive)
8,CN(C)CCOC(c1ccccc1)c1ccccc1.Cl [Diphenhydramine hydrochloride],97 (inactive)
9,C(=Cc1ccccc1)CN1CCN(C(c2ccccc2)c2ccccc2)CC1 [Cinnarizine],101 (inactive)
10,CC(C=CC1=C(C)CCCC1(C)C)=CC=CC(C)=CC(=O)O [Retinoic acid],120 (inactive)
11,COc1ccc(-c2cc(=O)c3ccc(O)cc3o2)cc1 [Pratol],105 (inactive)
12,CC(=O)O.O=C(O)c1ccc2c3c1cccc3c(=O)n1c3ccccc3nc21,105 (inactive)
13,CC1COc2c(N3CCN(C)CC3)c(F)cc3c(=O)c(C(=O)O)cn1c23 (stereo not given) [Ofloxacin],96.5 (inactive)
14,CC=CC(=O)N(CC)c1ccccc1C [Crotamiton],104 (inactive)
15,O=C1Cc2c([nH]c3ccc(Br)cc23)-c2ccccc2N1 [Kenpaulone],83.4 (inactive)
16,O=P(O)(O)C(O)(Cc1cccnc1)P(=O)(O)O [Risedronic acid],99.9 (inactive)
17,COC(=O)C(Cc1ccc(OCCn2c(=O)sc3cc(C(=O)c4ccccc4)ccc32)cc1)C(=O)OC,105 (inactive)
18,COC(=O)C(N)Cc1ccc(Cl)cc1.Cl (racemic) [DL-p-Chlorophenylalanine methyl ester hydrochloride],104 (inactive)
19,COC(=O)[C@H](Cc1ccc([N+](=O)[O-])cc1)NC(=O)c1cccc2ccccc12 [methyl (2S)-2-(1-naphthoylamino)-3-(4-nitrophenyl)propanoate],101 (inactive)
20,O=c1[nH]c(=O)n(C2CC(O)C(CO)O2)cc1I (stereo not given) [Idoxuridine],121 (inactive)
